This passage reports growth results from PubChem BioAssay (NCI).

Values joined by “and” are separate entries in the source; they are usually repeats but may differ in a detail not shown here. Equal entries are not always repeated. This is part of a sample that, as a whole, favours compounds with a hit. Of some 83,000 tested, about 20% had one in any assay.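 How to read the values: 0–100, growth inhibition (40 = 60% inhibited); 0, no net growth; -100 to 0, cell death (-40 = 40% of starting cells died; -100 = all dead).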 Active and inactive are the calls of the source. How the source made its calls: active means growth percent below 10; inactive means the rest.

In this assay the test system is MDA-MB-468 breast. Nature of the assay: NCI-60 one-dose screen, 48 h (100 = growth as untreated, 0 = no growth, -100 = all killed). The conditions noted are these: 10 µM unless noted.
For `Cc1ccc(CSc2nc(-c3ccc(Cl)cc3)c(C#N)c(N3CCNCC3)n2)cc1`, the growth is 81.5% (inactive).
For `COc1cc(C(=O)c2c(-c3ccccc3)oc3c(OC)cccc23)cc(OC)c1O` the value was 4.03% (active).
The result for `CCc1ccc2c(c1)N(CCO)C1=C(C(=O)OC1)C2c1ccccc1` (stereo not given) reads 104% (inactive); that for `CCN1CCN(c2nc3ccccc3c3c(=O)c4ccccc4sc23)CC1`, 35.5% (inactive).
The result for `NC(CCl)=NCC12CC3CC(CC(C3)C1)C2` reads -31.3% (active).
`CCN1C(=S)N(CC)C2C1N=C(SC)N2/N=C/C=C/c1ccccc1[N+](=O)[O-]` (stereo not given): the growth is 99.8% (inactive).
Regarding `O=C1Nc2ccc(Br)cc2/C1=N\c1nnc(-c2ccc(Cl)cc2)o1`, the growth was 51.8% (inactive).
The result for `CC(C)c1ccc(C(=O)OCCCl)cc1` reads 111% (inactive); that for `COc1ccc(C(=O)C(O)c2ccc(OC)cc2)cc1` (stereo not given), 101% (inactive) and 96.3% (inactive).
For `C=C1C(=O)O[C@H]2[C@H]1CC/C(CNC(=O)c1cc3ccccc3[nH]1)=C\CC[C@@]1(C)O[C@@H]21`, the growth is -61.7% (active).
For `O=C1/C(=C/c2ccc(F)cc2)CN(Cc2cn(CCNc3ccnc4cc(Cl)ccc34)nn2)C/C1=C\c1ccc(F)cc1` the value was -64.2% (active).
For `CCN1C(=S)N(CC)C2Nn3c(s/c(=C4\C(=O)N(C)c5ccccc54)c3=O)=NC21` (stereo not given) the value was 11.7% (inactive).
The result for `CCCCCC/C=C1\CCC(CN2CCCC2)C1=O` (stereo not given) reads 73.2% (inactive); that for `c1ccc([I+]c2ccccc2)cc1`, 15.2% (inactive); that for `O=S(=O)(NCCCNc1nccc(-c2c(-c3cccc(F)c3)nc3occn23)n1)c1cccc2ccccc12`, 15.3% (inactive).
